CYP2C19 inhib – inhibitors of human CYP2C19; CYP2C19 Supersomes, luciferin-H EGE luminescence, 30 min; inhibition, % at 5 µM; hit rate 21% among 96,000;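 active = CYP2C19 inhibition above a set limit at 5 µM in the primary screen, cut at about 50% in these data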;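 also: plate controls were negative control wells for no effect and 2.5 mM tranylcypromine positive control for full effect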
CYP2C9 inh – human CYP2C9 inhibition; CYP2C9 Supersomes, luciferin-H conversion, luminescence; inhibition, % at 5 µM; AID 777; hit rate 20% among 96,000; P11712;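 active = blocking of liver enzyme CYP2C9 beyond about 50% at 5 µM, limit read from the data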
Target sequence (P11712 whole entry, looked up): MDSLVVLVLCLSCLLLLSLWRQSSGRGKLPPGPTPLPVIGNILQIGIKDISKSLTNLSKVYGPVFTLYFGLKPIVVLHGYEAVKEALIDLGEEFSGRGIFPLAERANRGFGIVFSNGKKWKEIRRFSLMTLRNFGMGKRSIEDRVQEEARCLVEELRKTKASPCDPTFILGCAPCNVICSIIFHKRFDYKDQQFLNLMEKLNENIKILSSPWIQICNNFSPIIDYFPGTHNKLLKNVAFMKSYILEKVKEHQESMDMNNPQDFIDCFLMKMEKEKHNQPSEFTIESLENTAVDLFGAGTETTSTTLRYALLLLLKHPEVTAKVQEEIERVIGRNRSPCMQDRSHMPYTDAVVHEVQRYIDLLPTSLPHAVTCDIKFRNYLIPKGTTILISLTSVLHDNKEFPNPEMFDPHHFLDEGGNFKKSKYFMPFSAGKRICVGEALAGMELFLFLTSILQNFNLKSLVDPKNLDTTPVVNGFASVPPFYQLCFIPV
CYP2C9 act – activators of human CYP2C9; P11712; recombinant CYP2C9, luciferin-H conversion, luminescence; hits give high values; factor 1 = untreated enzyme, 0 = blocked; activation factor at 5 µM; hit rate 1.4% among 96,000;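 active = activation factor of 2 or more for CYP2C9 at a 5 µM dose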;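 also: 0 = sulfaphenazole-blocked wells and 1 = vehicle-only wells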
Cav32 inh – inhibitors of human Cav3.2 T-type calcium channel; O95180; Cav3.2-expressing cells, Fluo-4 calcium fluorescence FDSS; hits give low values; B-score at 10 µM; hit rate 4% among 100,000;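 active = single-dose well whose peak fluorescence ratio is a statistical outlier from its plate by either plate-standardised score or position-corrected B-score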
CYP2C19 act – cytochrome P450 2C19 (human) activation; recombinant CYP2C19, luciferin-H EGE luminescence; hits give high values; 0 = fully inhibited enzyme, 1 = untreated enzyme; 96,000 tested, under 10 active; P33261; activation factor at 5 µM;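 active = activation factor of at least 2 at 5 µM in the primary screen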;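 also: 0 = wells with 2.5 mM tranylcypromine and 1 = vehicle-only wells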
* = called active by the depositor. Most compounds without a hit are left out; they make up all but 27% or so of the library.

`C=C(C)c1cccc(C(C)(C)NC(=O)NCCCn2ccnc2)c1` gave CYP2C19 inhib 98*, CYP2C9 inh 96*, CYP2C9 act 0, Cav32 inh -1.9 and CYP2C19 act 0.
CCCCSc1nc(C)c(CC(=O)OC)c(=O)[nH]1 was read as CYP2C19 inhib 8, CYP2C9 inh -7, CYP2C9 act 1.1, Cav32 inh -1.3 and CYP2C19 act 0.9.
CC1CCCN(C(=O)CSc2nnc(-c3c[nH]c4ccccc34)o2)C1 (stereo not given) was read as CYP2C19 inhib 71*, CYP2C9 inh -31, CYP2C9 act 1.3, Cav32 inh 0.28 and CYP2C19 act 0.3.
Screening CCOC(=O)N1CCC(n2c(SCC(=O)Nc3nccs3)nc3ccsc3c2=O)CC1 returned CYP2C19 inhib 26, CYP2C9 inh 61*, CYP2C9 act 0.4, Cav32 inh 0.17 and CYP2C19 act 0.7.
Screening CCN(CC)C(=O)c1[nH]cnc1C(=O)N[C@@H](CC(C)C)C(=O)OCc1ccccc1 returned Cav32 inh 0.69.
Cn1c(N)c(C(=O)c2ccccc2)c(=O)n(C)c1=O was read as CYP2C19 inhib 7, CYP2C9 inh 7, CYP2C9 act 0.9, Cav32 inh -0.73 and CYP2C19 act 0.9.
Screening Cc1cc(C)nc(-n2nc(C)c(Br)c2Nc2ccc(Br)cc2)n1 returned CYP2C19 inhib 70*, CYP2C9 inh 11, CYP2C9 act 0.9, Cav32 inh -2.1 and CYP2C19 act 0.3.
Screening O=C(c1csc2c1CCCCC2)N1CCN(c2ncccn2)CC1 returned CYP2C19 inhib 88*, CYP2C9 inh 89*, CYP2C9 act 0.1, Cav32 inh 0.1 and CYP2C19 act 0.1.
Screening CC1CCCC(C)N1C(=O)Cc1ccccc1 (stereo not given) returned CYP2C19 inhib 76*, CYP2C9 inh 41, CYP2C9 act 0.6, Cav32 inh 0.99 and CYP2C19 act 0.2.
`Cn1cccc1Cc1nnc(SCC(=O)NCC2CCCO2)n1CCc1ccccc1` (stereo not given) gave CYP2C19 inhib -9, CYP2C9 inh -6, CYP2C9 act 1.1, Cav32 inh 1.3 and CYP2C19 act 1.1.
Cc1ccc(-c2nn(-c3ccccc3)cc2C(=O)N2CCOCC2)cc1 was read as CYP2C19 inhib 54*, CYP2C9 inh 71*, CYP2C9 act 0.3 and CYP2C19 act 0.5.
`Cc1ccc2nc(SCC(=O)Nc3nnc(SCC(N)=O)s3)[nH]c2c1` gave CYP2C19 inhib 4, CYP2C9 inh 32, CYP2C9 act 0.7, Cav32 inh 1 and CYP2C19 act 1.
CCc1ccccc1N1CCN(S(=O)(=O)c2cc(OC)ccc2OC)CC1 was read as CYP2C19 inhib 100*, CYP2C9 inh 99*, CYP2C9 act 0, Cav32 inh -2.6 and CYP2C19 act 0.
`Cc1ccccc1-c1nnc(SCC(=O)Nc2ccc(Cl)cc2)n1N` gave CYP2C19 inhib 54*, CYP2C9 inh 70*, CYP2C9 act 0.3, Cav32 inh -2.4 and CYP2C19 act 0.5.
`C(=N\N1CCN(C2c3ccccc3-c3ccccc32)CC1)/c1ccncc1` gave CYP2C19 inhib 34, CYP2C9 inh 36, CYP2C9 act 0.6 and CYP2C19 act 0.7.
CCn1c(C(C)NC(=O)c2cccs2)nc2ccccc21 (stereo not given) was read as CYP2C19 inhib 33, CYP2C9 inh 52*, CYP2C9 act 0.5 and CYP2C19 act 0.7.
Screening COc1ccc(-n2c(Cc3cccn3C)nnc2SCC(=O)N2CCCc3ccccc32)cc1 returned CYP2C19 inhib 36, CYP2C9 inh 2, CYP2C9 act 1, Cav32 inh -2.4 and CYP2C19 act 0.6.
Screening Cn1ncc(Br)c1C(=O)OCC(=O)Nc1nc(-c2ccccc2)cs1 returned Cav32 inh -1.6.
`Cc1ncc(S(=O)(=O)c2ccccc2)c(-c2ccccc2)n1` gave CYP2C19 inhib 46, CYP2C9 inh 27, CYP2C9 act 0.7, Cav32 inh 1.1 and CYP2C19 act 0.5.
For CCOC(=O)C1CCCN(c2cc(=O)n(Cc3ccc(F)cc3)c(=O)[nH]2)C1 (stereo not given) the results were CYP2C19 inhib 3, CYP2C9 inh 5, CYP2C9 act 1, Cav32 inh 0.21 and CYP2C19 act 1.
CCOc1ccc(NC(=O)CCSc2nc3c(c(CC)c2C#N)C(=O)CC(C)(C)C3)cc1 was read as CYP2C19 inhib 90*, CYP2C9 inh 90*, CYP2C9 act 0.1, Cav32 inh -0.91 and CYP2C19 act 0.1.
For CC(=O)Nc1ccc(C(=O)CSc2nnc(C)o2)cc1 the results were CYP2C19 inhib 2, CYP2C9 inh 3, CYP2C9 act 1, Cav32 inh -0.33 and CYP2C19 act 1.
`CC(NC(=O)CN1CCN(c2ncccn2)CC1)c1ccc(F)cc1` (stereo not given) gave CYP2C19 inhib 39, CYP2C9 inh 92*, CYP2C9 act 0.1, Cav32 inh 0.47 and CYP2C19 act 0.6.
Cc1cc(NC(=O)CSc2nnnn2C)n(-c2ccccc2)n1 was read as CYP2C19 inhib -16, CYP2C9 inh -10, CYP2C9 act 1.1, Cav32 inh 0.53 and CYP2C19 act 1.2.
`O=C(Nc1ccccc1)c1ccc(CSc2ncccn2)cc1` gave CYP2C19 inhib 44, CYP2C9 inh 43, CYP2C9 act 0.6, Cav32 inh 0.2 and CYP2C19 act 0.6.
Screening Cc1cc(=O)oc2cc(OC(C)C)ccc12 returned CYP2C19 inhib 7, CYP2C9 inh 4, CYP2C9 act 1, Cav32 inh -0.071 and CYP2C19 act 0.9.
For CCO[C@@H]1OC(C(=O)N2CCN(Cc3ccccc3)CC2)=C[C@H](c2csc3ccccc23)[C@H]1CCCO the results were Cav32 inh -0.86.
Screening CCCc1ccc(/C=C2\C(=O)c3ccccc3C(O)=C2C(=O)OCC)cc1 returned CYP2C19 inhib 78*, CYP2C9 inh 92*, CYP2C9 act 0.1, Cav32 inh -0.82 and CYP2C19 act 0.2.
CCOc1ccc(OCC)c(NC(=O)C2CCCN(c3ncccn3)C2)c1 (stereo not given) was read as CYP2C19 inhib 60*, CYP2C9 inh 38, CYP2C9 act 0.6, Cav32 inh 0.3 and CYP2C19 act 0.4.
For CC(=O)O[C@H]1CC[C@]2(C)[C@H]3CC=C4[C@@H]5[C@@H](C)[C@H](C)CC[C@]5(C(=O)O)CC[C@@]4(C)[C@]3(C)CC[C@H]2C1(C)C the results were Cav32 inh -0.72.
Screening COc1cccc(/C(O)=C2\C(=O)C(=O)N(c3ccccn3)C2c2cccc(OC)c2OC)c1 (stereo not given) returned CYP2C19 inhib -14, CYP2C9 inh 1, CYP2C9 act 1, Cav32 inh 0.8 and CYP2C19 act 1.1.

Compound activity deposited in PubChem by several laboratories.
